# The list is not random: actives were taken first. Their share in the collection is about 2.6%.
# Cruzain inh Det = qHTS Assay for Promiscuous and Specific Inhibitors of Cruzain (with detergent). 200,000 compounds, 0.43% hits. Cruzipain (Trypanosoma cruzi), P25779. Potency, µM, actives largely listed as inhibitors. purified cruzain, Z-FR-AMC fluorescence, 0.01% Triton; also: nearly all actives have a fitted effect of over 40% in size
# Target sequence (P25779 123-467 limits assumed): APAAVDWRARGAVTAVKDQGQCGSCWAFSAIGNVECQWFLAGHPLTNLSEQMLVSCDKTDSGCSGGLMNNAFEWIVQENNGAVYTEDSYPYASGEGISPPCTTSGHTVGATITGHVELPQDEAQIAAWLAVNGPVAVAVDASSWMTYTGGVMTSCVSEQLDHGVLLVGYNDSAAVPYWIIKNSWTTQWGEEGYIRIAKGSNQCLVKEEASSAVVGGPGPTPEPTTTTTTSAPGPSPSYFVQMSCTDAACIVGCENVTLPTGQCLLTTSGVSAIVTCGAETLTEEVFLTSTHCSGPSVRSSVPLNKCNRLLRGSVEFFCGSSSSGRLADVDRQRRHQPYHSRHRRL
#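 Compounds were screened in titration against cruzain (1.5 nM) with 0.01% Triton X-100 to counter colloidal aggregation. Activity was the AMC fluorescence increase over 60 s after adding 2 uM Z-FR-AMC at pH 5.5.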
# Cruzain noTriton = qHTS Assay for Promiscuous and Specific Inhibitors of Cruzain (without detergent); purified cruzain, Z-FR-AMC fluorescence, no detergent; 200,000 compounds, 2.3% hits; Potency, µM, hits mostly inhibitors; AID 1476, 2009; Cruzipain (Trypanosoma cruzi), P25779; also: nearly all actives have a fitted effect of over 40% in size
#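 Detergent-free condition (0.00005% Triton X-100) in acetate buffer pH 5.5 with DTT. 1.5 nM enzyme and compound were pre-mixed 15 min, then 2 uM Z-FR-AMC substrate added; reaction progress from fluorescence change between first and third reads (60 s).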
# Numbers stand for hits; – = inactive; ? = inconclusive. Calls follow the shape of the dose curve; as a rule, active = well fitted curve in the direction sought with a large enough effect; inconclusive = small, poorly fitted or top-dose-only effect, or another doubt; inactive = no such curve, though single readings can be large; an effect the other way counts as inactive or inconclusive.
SMILES,Cruzain inh Det,Cruzain noTriton
COc1ccc(-c2csc(N(CCc3ccccc3)C(=O)COc3ccccc3)n2)cc1,–,13µM
CSc1ccc(/C=N/NC(=O)COc2ccc(Br)cc2Cl)cc1,–,25µM
Cc1ccc(NC(=O)c2cc3c(s2)CCC3)cc1S(=O)(=O)N1CCOCC1,–,–
Clc1ccc(NCc2nc3ccccc3n2CCOc2ccccc2)cc1,–,–
O=C(Nc1ccc(Cn2cccn2)cc1)c1ccc(COc2ccc(Br)cc2)cc1,–,13µM
COc1ccccc1NS(=O)(=O)c1cccc(C(=O)N/N=C/c2cn(-c3ccccc3)nc2-c2ccccc2)c1,–,12.6µM
O=c1c(O)cc(C2Oc3cc(O)cc(O)c3CC2O)cc2c(C3Oc4cc(O)cc(O)c4CC3O)cc(O)c(O)c12 (stereo not drawn),25µM,–
CCn1c2ccccc2c2cc(NC(=O)C(C)Oc3ccc(OC)cc3)ccc21 (stereo not drawn),–,25µM
COc1ccccc1OCCn1c(NC(=O)c2ccc(Cl)cc2)nc2ccccc21,–,–
O=C1c2ccccc2C(=O)N1Cc1ccc2c(c1)OCO2,–,–
CN(Cc1ccco1)c1ncncc1-c1cccc(C#N)c1,–,–
CN(C)c1ccc(C2(c3ccc(N(C)C)cc3)OC(=O)c3cc(N(C)C)ccc32)cc1,–,25µM
COc1ccc(C)cc1NC(=O)c1cc2c(=O)n(Cc3cccnc3)ccc2nc1C,–,–
O=C1C2C3c4ccccc4C(c4ccccc43)[C@@H]2C(=O)N1c1nc(-c2ccccc2)cs1 (stereo partly drawn),–,12.6µM
O=C(COc1ccc(-c2nnco2)cc1)NCc1ccccc1Cl,–,–
CCOc1ccccc1NC(=O)Cn1cnc2c1c(=O)n(C)c(=O)n2C,–,–
Cn1cccc1/C=C1\SC(=O)N(CC(=O)Nc2ccc(Cl)cc2)C1=O,–,?
Cc1ccc(CNC(=O)Cc2csc(Nc3nc(=S)[nH]c4ccccc34)n2)cc1,–,10µM
COc1ccc(S(=O)(=O)N(CCc2ccccc2)CC(=O)NCc2ccccc2)cc1OC,–,?
O=C(Nc1ccccc1)C(=O)c1cn(CC(=O)N2CCCCC2)c2ccccc12,–,–
Cc1ccc(NC(=O)c2cc(C(=O)c3cc(Cl)ccc3O)cn(-c3ccc(C)cc3)c2=O)cc1,–,5µM
CCC(C)NC(=O)CSc1nc2c(sc3ccccc32)c(=O)n1Cc1ccccc1Cl (stereo not drawn),–,–
CN1CCc2nc3sc(C(=O)Nc4cccc(C#N)c4)c(N)c3cc2C1,?,–
C[C@H](N=C(NC#N)Nc1ccncc1)C(C)(C)C,–,–
CC(C)c1ccc(NC(=O)c2ccc(F)c(S(=O)(=O)N3CCCC3)c2)cc1,–,–
SMILES,Cruzain inh Det,Cruzain noTriton
Cc1cccc(C)c1NC(=O)CS(=O)(=O)c1nc(-c2ccc(Cl)cc2)cn1-c1ccccc1,?,–
COc1cc(NC(C)CCCN)c2ncccc2c1 (stereo not drawn),–,–
OCc1ccccc1N=c1ssnc1Cl,–,25.1µM
COc1ccccc1-n1cc(-c2ccc(C)cc2)nc1S(=O)(=O)CC(=O)Nc1ccccc1C(F)(F)F,–,–
COc1ccc(OCC(=O)N(C)Cc2ccccc2)cc1,–,–
Cc1ccc(NC(=O)CN2C(=O)S/C(=C\C(=O)Nc3ccc(Cl)cc3)C2=O)cc1,–,10µM
Cc1cc([P+](=O)O)c(C)n1-c1ccc(Br)cc1,–,20µM
COc1cc(CSc2ncc(CO)n2Cc2ccc(C)cc2)cc(OC)c1,–,–
COc1cc(NC(=O)CN2C(=O)C(c3ccc(Cl)cc3)=NC23CCCCC3)cc(OC)c1,–,–
CCN1CCN(C(=O)c2cnn(-c3cccc(C)c3)c2C2CCN(C(=O)OC(C)(C)C)CC2)CC1,–,–
O=C(Nc1nnc(C2CC2)s1)c1cc2c(s1)CCCCCC2,–,6.3µM
Cc1ccc(C)c(SCC(=O)Nc2cccc(S(=O)(=O)NC3=NCCCCC3)c2)c1,–,–
COc1ccc2c(c1)OCC(Cc1ccc(OC)c(O)c1)C2=O (stereo not drawn),–,–
COc1cccc([C@@H]2Oc3ccc(OC)cc3C[C@H]2OC(=O)N[C@H]2CCCc3ccccc32)c1,–,–
Cc1ccn2c(Nc3ccc4c(c3)OCCO4)c(-c3cccs3)nc2c1,–,?
O=C(Cc1csc(Nc2nc(=S)[nH]c3ccccc23)n1)NCc1cccc(Cl)c1,–,3.98µM
Cc1cccc(NS(=O)(=O)c2ccc3c(c2)C(C)(C)C(=O)N3C)c1,–,–
CCC1=C2CC[C@H]3C(=O)N(C)C(=O)[C@H]3[C@H]2[C@@]2(C)C(=O)N(CC3CC3)C(=O)N2C1=O,–,–
Cc1ccc(CNc2nc(N)c([N+](=O)[O-])c(Nc3cccc(F)c3)n2)cc1,–,20µM
Cc1c(/C=N/NC(=O)c2ccccc2O)c2ccccn2c1C(=O)c1ccc(F)cc1,–,25.1µM
CNC(=S)N1N=C(c2ccc(C)cc2)CC1c1ccc(Br)cc1 (stereo not drawn),–,2.5µM
CCOc1ccccc1NC(=O)CCc1c(C)nn(-c2ccc(N3CCOCC3)nn2)c1C,–,–
COc1ccc(S(=O)(=O)c2c(Nc3c(C)cccc3C)sc(C(=O)c3ccc(F)cc3)c2N)cc1,–,6.3µM
c1ccc2cc(NCNc3ccc4ccccc4c3)ccc2c1,–,–
N#Cc1ccccc1CN1C(=O)c2ccccc2Sc2ccc(C(=O)OCc3ccco3)cc21,–,25µM
SMILES,Cruzain inh Det,Cruzain noTriton
CC(C)c1ccc(-c2c(C#N)c(N)nc(SCC(=O)N3CCCCC3)c2C#N)cc1,–,25µM
COC(=O)/C=C1\S/C(=N/N=C/c2ccccc2)NC1=O,–,–
C=C(C)C(=O)C1CCCCC1,–,–
O=C(CN1C(=O)c2ccccc2C1=O)NCC(=O)OCC(=O)c1ccc(Br)cc1,–,–
COc1cc(NCCCCCCCN)c2ncccc2c1,–,16µM
Cn1c(-c2nc(-c3ccccc3)cs2)nc2ccccc21,–,–
Cn1c(C(=O)NCCCN2CCOCC2)cc2c(=O)n(C)c3ccccc3c21,–,–
COc1cc(OC)c(NC(=O)Nc2ccc3c(c2)N(C)C(=O)c2ccccc2S3)cc1Cl,–,?
Cc1cccc2sc(NNC(=O)c3ccc(S(=O)(=O)N4CCCC(C)C4)cc3)nc12 (stereo not drawn),–,–
O=C(CS(=O)(=O)c1ccc(Cl)cc1)Nc1nc2ccc(Br)cc2s1,–,7.94µM
Cc1ccc(CNC(=O)Cc2csc3ccccc23)cc1,–,–
O=C(NC1CC(=O)N(c2ccccc2)C1)c1cc2ccccc2o1 (stereo not drawn),–,–
CC1CN(c2oc(Cc3cccc4ccccc34)nc2C#N)CC(C)O1 (stereo not drawn),–,?
CCOc1ccccc1NC(=O)c1c(NC(=O)c2cccc(C)c2)sc2c1CCCC2,–,–
COc1ccc(-c2nnc(SCC(=O)Nc3cccc(Cl)c3C)nc2-c2ccc(OC)cc2)cc1,–,–
Cc1ccc(N=CC2=C(O)CC(c3ccco3)CC2=O)cc1 (stereo not drawn),–,–
COc1ccccc1NC(=O)C1=C(C)Nc2nc(-c3ccco3)nn2C1c1ccccc1F (stereo not drawn),–,–

# Assay outcomes as filed in PubChem.
